{
  "source": "PubChem BioAssay AID624305",
  "about": "(National Center for Advancing Translational Sciences (NCATS), 2012)",
  "note": "Results filed as inconclusive are left out. Values without a mark were called inactive. Calls of active or inactive are those of the source. Calls follow the shape of the dose curve; as a rule, active = well fitted activation curve with a large enough effect; inconclusive = small, poorly fitted or top-dose-only effect; inactive = no such curve, though single readings can be large or run the other way. Potency is read from the fitted curve at half-maximal effect.",
  "data": [
    {"experiment": "qHTS assay for re-activators of p53 using a Luc reporter: Hit Validation; also: nearly all actives have a fitted effect of over 75% in size; as to activation: 0% is about no effect", "settings": "p53-responsive luciferase reporter cells, luminescence, H1299 line expressing heat-sensitive Ala138Val p53; series mostly up to 46.1 µM; activation: at the top concentration", "outline": "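Hit confirmation with a 1:5 dilution series, at 37 deg C for 24 hrs, in H1299 cells co-expressing temperature-sensitive p53-A138V and p53-responsive luciferase. Nocodazole served as control; luminescence read after 10 min with detection reagent.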", "values": [
      {"molecule": "O=C(Nc1nnc(-c2cccs2)o1)c1cccc(C(F)(F)F)c1", "activation": "-4.17%"},
      {"molecule": "O=C(COC(=O)CNC(=O)c1ccc([N+](=O)[O-])o1)Nc1ncc(C(F)(F)F)cc1Cl", "activation": "-84.4%"},
      {"molecule": "O=C(Oc1ccc2ccccc2c1Cl)N1CCCCCC1", "Potency": "5.8 µM (active)"},
      {"molecule": "Cc1cccc(C)c1NC(=O)CC(NCc1ccco1)C(=O)O", "note": "(stereo not drawn)", "activation": "-13.7% [at 9.22 µM]"},
      {"molecule": "COc1ccc([N+](=O)[O-])cc1NC(=O)CSCc1ccc(Br)cc1", "activation": "-26%"},
      {"molecule": "O=c1[nH]c2ccc(N/C(=N/S(=O)(=O)c3ccccc3)c3ccccc3)cc2[nH]1", "activation": "30.2%"},
      {"molecule": "COc1cc(CN2CCCCC2C(=O)Nc2ccc(Oc3ccccc3)nc2)ccc1O", "note": "(stereo not drawn)", "activation": "8.85%"},
      {"molecule": "C/C(CC(C)C)=N\\NC(=O)Nc1ccccc1", "activation": "29.2%"},
      {"molecule": "CCn1c(=N)n(CCOc2ccc(OC)cc2)c2ccccc21", "activation": "-8.85%"},
      {"molecule": "O=C(Cn1cc2c(n1)CCCCC2)NC1CCCCCC1", "activation": "69.8%"},
      {"molecule": "O=C(NC(=S)Nc1nc2ccccc2s1)c1ccco1", "Potency": "0.58 µM (active)"},
      {"molecule": "COc1ccccc1C(=O)CSc1nccn1C", "activation": "31.8%"},
      {"molecule": "CCN1CCN(/C=N/c2nc3c(s2)CCCC3)CC1", "activation": "-13%"},
      {"molecule": "O=C(NC(=S)NCCc1ccccc1)C1CCCCC1", "Potency": "23.1 µM (active)"},
      {"molecule": "N/C(=N\\OC(=O)c1cc(Cl)ccc1Cl)c1ccccn1", "Potency": "0.92 µM (active)"},
      {"molecule": "Cc1cnc(C(=O)OCC(=O)Nc2ccc(OCc3ccccc3)cc2)cn1", "Potency": "18.4 µM (active)"},
      {"molecule": "CN(C(=O)CSc1nnc(-c2ccco2)o1)C1CCCCC1", "activation": "-86.5%"},
      {"molecule": "CC(C)(C)NC(=O)C(c1ccc(Cl)cc1)N(CCO)C(=O)c1snc(C(N)=O)c1N", "note": "(stereo not drawn)", "activation": "-2.08%"}
    ]}
  ]
}
